Consider 40 sequences from the supplement of paper PMC10338343.

± gives the standard deviation.

In this test the test system is MILI (PIWIL2) piRISC loaded with piRNA #1 (26 nt). Description: pre-steady-state target cleavage rate (min^-1); guide: piRNA #1 5'p-UGAGGUAGUAGGUUGUAUAGUAUCCA; MIWI and MILI are mouse PIWI proteins and EfPiwi is from a freshwater sponge; tags in brackets are library labels; higher = faster piRNA-guided slicing of the target. The following applies: auxiliary factor: 500 nM mouse GTSF1. The method in brief:
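The pre-steady-state cleavage rate came from a burst-and-steady-state fit to pooled data from three Cleave-'n-Seq trials, in which uncleaved targets were sequenced and normalised to depth and to weakly complementary targets. Each reaction held 0.1 nM transcribed, DNA-blocked target RNA library and 1 nM active affinity-purified piRISC carrying one synthetic guide, with or without 500 nM GTSF1 partner protein, in HEPES–potassium acetate buffer at 33 °C for 0–8 or 0–960 min. k3 was capped at 0.0001 min^-1.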
In the case of GGAGACCUAUGUAUACAACCUACCUACCUCA, the “pre-steady-state target cleavage rate” value was determined as 0.0358 ± 0.0076.
For the sequence GGAGACCUAUGUCUACAACCUACUACCUCA, the “pre-steady-state target cleavage rate” value was 0.0245 ± 0.004.
Turning to GGAGACCUAUGAUUAUCAACCUACUACCUCA, the “pre-steady-state target cleavage rate” value is 0.00367 ± 0.0025.
On to GGAGACCUUACAAUACAAGCUACUACCUCA, for which the “pre-steady-state target cleavage rate” value turned out to be 0.191 ± 0.011.
Under GGAGACCUAUGAUUACAACCUACUGACCUCA stands 0.00605 ± 0.0028; under GGAGACCUAACUAAACAACCUACUACCACA, 0.139 ± 0.027; under GGAGACCUUACUAUACAACCUACUUGCUCA, 0.098 ± 0.021.
Under GGAGACCUAUGAUUCAACCUACUACCUCA stands 0.0177 ± 0.0042; under GGAGACCUUACUAUUCAACGUACUACCUCA, 0.0187 ± 0.0035.
As for GGAGACCUAACUAUACAACCGUACUACCUCA, the “pre-steady-state target cleavage rate” value turned out to be 0.00506 ± 0.005.
For the sequence GGAGACCUAUGUAUACAACCUACUUGCUCA, the “pre-steady-state target cleavage rate” value came to 0.0104 ± 0.0037.
Take GGAGACCUAUGAAUACAACCUACAACCUCA: the “pre-steady-state target cleavage rate” value is 0.0078 ± 0.0029.
Regarding GGAGACGAUAGUAUAGAACCUACUACCUCA, the “pre-steady-state target cleavage rate” value came to 0.158 ± 0.013.
Take GGAGACCUAUGAAUACAACGUACAACCUCA: the “pre-steady-state target cleavage rate” value was 0.00489 ± 0.0026.
Take GGAGACCUAUCUAUACAACCAACUUCCUCA: the “pre-steady-state target cleavage rate” value was 0.00361 ± 0.0027.
For GGAGACCAUUCUAUACAACCUACAACCUCA, the “pre-steady-state target cleavage rate” value is 0.13 ± 0.013.
GGAGACCUAUGAUUACUACCUACUACCUCA: the “pre-steady-state target cleavage rate” value was 0.00306 ± 0.0021.
On to GGAGACCUAUCUUUACAACGUACUACCUCA, for which the “pre-steady-state target cleavage rate” value was determined as 0.00834 ± 0.002.
Take GGAGACGUUACUAUUCAACCUACUACCUCA: the “pre-steady-state target cleavage rate” value was 0.168 ± 0.011.
Consider GGAGACCUAUGAUAACAACCUACUACCGUCA, for which the “pre-steady-state target cleavage rate” value is 0.00366 ± 0.0026.
As for GGAGACGAUACAAUACAAGCUACUACCUCA, the “pre-steady-state target cleavage rate” value was determined as 0.236 ± 0.017.
For the sequence GGAGACCUUACUAUACAACCUACUAGCACA, the “pre-steady-state target cleavage rate” value worked out at 0.0607 ± 0.017.
Consider GGAGACCUUUCUAUACUACCUACUACCUCA, for which the “pre-steady-state target cleavage rate” value is 0.0739 ± 0.011.
Regarding GGAGACGAUAGUAUACAACCUACUACCACA, the “pre-steady-state target cleavage rate” value worked out at 0.136 ± 0.015.
To GGAGACCUUAGUAUACUACCUACUACCUCA belongs 0.0896 ± 0.012.
As for GGAGACCUAUGUAUACAACCUACUACCCA, the “pre-steady-state target cleavage rate” value amounted to 0.0226 ± 0.0055.
GGAGACCUAUGUAUACAACCAUACUACCUCA: the “pre-steady-state target cleavage rate” value was found to be 0.00475 ± 0.0025.
For GGAGACCUUUCUAUACAACCUUCUACCUCA, the “pre-steady-state target cleavage rate” value amounted to 0.00706 ± 0.003.
Regarding GGAGACCUAUGUAUACUACCUACUACCUCA, the “pre-steady-state target cleavage rate” value was found to be 0.0517 ± 0.008.
GGAGACCUAUCUAUACAAGCUACUACCACA: the “pre-steady-state target cleavage rate” value was 0.278 ± 0.019.
For GGAGACCUAACUAUACAACCUACAUACCUCA, the “pre-steady-state target cleavage rate” value turned out to be 0.0941 ± 0.018.
Turning to GGAGACCUUACUAAACAACCUACUACCUGA, the “pre-steady-state target cleavage rate” value was 0.0914 ± 0.017.
For GGAGACCUAACUAUAGAACCUACUACCUCA, the “pre-steady-state target cleavage rate” value turned out to be 0.131 ± 0.021.
To GGAGACCUUACUAUACUACCUACUUCCUCA belongs 0.119 ± 0.019.
As to GGAGACCUUACUAUACAACCUUCAACCUCA, the “pre-steady-state target cleavage rate” value was 0.00437 ± 0.003.
As for GGAGACCUAUGAUUUCAAGCUACUACCUCA, the “pre-steady-state target cleavage rate” value stood at 0.00713 ± 0.0026.
In the case of GGAGACCUAUGUAUACAACCCACUACCUCA, the “pre-steady-state target cleavage rate” value was 0.0101 ± 0.0034.
For the sequence GGAGUGGAUACUAUACAACCUACGUACCUCA, the “pre-steady-state target cleavage rate” value was found to be 0.118 ± 0.014.
Consider GGAGACCUAUCUAUACAACCAUACUACCUCA, for which the “pre-steady-state target cleavage rate” value amounted to 0.0049 ± 0.0031.
GGAGACCUAUGAAUACAACCUACUAACCUCA: the “pre-steady-state target cleavage rate” value was 0.0105 ± 0.0027.
